This note sets out measurements from PubChem BioAssay AID2472 (National Center for Advancing Translational Sciences (NCATS), 2010).

Molecules are shown by their SMILES. Values joined by “and” are separate entries in the source; they are usually repeats but may differ in a detail not shown here. Equal values may be shown once. Screen size: about 290,000 compounds; about 2,000 (0.69%) were called active. This is one part of a sample in which actives are shown more often than they occur. Values without a mark were called inactive. No stated cut-off is given here; in the data, active means activity change below about -30%; inactive means the rest, inconclusive results apart.
On the % scale 0 is the no-effect control and ±100 the full control effect.

A short description of this assay: qHTS Assay for Inhibitors of Fructose-1,6-bisphosphate Aldolase from Giardia Lamblia: Coupling assay counterscreen. The settings on record: coupling enzyme system counterscreen, AmpLite Red fluorescence; at 58.2 µM (top of the series). An excerpt: MLPCN Grant: MH085699-01 Assay Provider: Osnat Herzberg, University of Maryland NCGC Assay Overview: The objective of this project is to obtain compounds that inhibit Giardia lamblia growth. G. lamblia is a human pathogen which afflicts impoverished nations; it is the most common cause of outbreaks of diarrhea in the United States. During the course of our study of potential drug targets in Giardia, we have identified the Class II (Zn2+ functions in electrophilic catalysis) fructose-1,6-bisphosphate aldolase (FBPA) as an excellent candidate for drug targeting. FBPA is a key glycolytic pathway enzyme, essential for G. lamblia survival. The human FBPA belongs to the Class I aldolases, which have a different substrate binding site structure and a radically different catalytic mechanism (employing a lysine-Schiff base intermediate). Therefore, affinity-based or mechanism-based inhibitors of the Giardia FBPA are expected not to interfere with the catalytic function of the human FBPA. A glyceraldehyde-3-phosphate dehydrogenase/triose phosphate isomerase/NAD/arsenate coupled assay was adapted to the 1536-well HTP format for use in the primary screen. This was done by coupling it to a diaphorase/resazurin/resorufin reaction that can be monitored by fluorescence (excitation, 544 nm; emission, 590 nm). Compounds identified in this screen will be further evaluated by coupling the […]/triose phosphate isomerase/NADH assay to a phenazine methosulfate/tetranitroblue tetrazolium color reaction. False positives due to the dehydrogenases and diaphorase inhibition will be eliminated, and selectivity assay will triage inhibitors of mammalian triose phosphate isomerase and the Class I FBPA. G. lamblia FBPA inhibitors identified by the in vitro analyses will be examined for growth inhibition of Giardia trophozoites, and for cytotoxicity in human cells. This assay specifically addresses whether activity observed in the primary screen (AID 2451) is related to inhibition of the coupling assay used, as opposed to inhibition of aldolase. Actives in this assay are considered inconclusive for activity against aldolase.
NCGC Assay Protocol: Step,Parameter,Value,Description 1,Coupling enzyme reagent,2 uL,glyceraldehyde-3-phosphate 2,Compound,23 nL,3.68 nM-57.5 uM final concentration 3,Time,10 min,RT Incubation 4,Substrate/detection Reagent,2 uL,Substrate + enzyme coupling system + AmpLite Red kit 5,Time,20 min,RT Incubation 6,Detector,525 nm/598 nm (Fluorescence),ViewLux Fluorescence Read (Read 1) Notes: 1,Medium-binding black solid-bottom Kalypsys plates. FRD or Kalypsys dispenser. 2,Compound Library (10 mM ,1:5 dilution). Pin-transferred for a [final] range of 3.68 nM-57.5 uM. 3,RT incubation 4,FRD or Kalypsys dispenser, 2 uL of reaction mixture. Bottle kept at 4C and covered in foil to protect from light. 5,RT incubation 6,ViewLux Protocol 1194; Excitation filter wheel A (525/20 Pol; BODIPY TMR FP), Emission filter wheel B (598/25 S; BODIPY TMR FP S). Keywords: Fructose-bisphosphate aldolase, FBPA , Giardia lamblia , Giardia, HTS, Inhibitors
Take `CCCCC/C=C\C/C=C\C/C=C\CCCCC(=O)NCC(=O)O`: the activity change, negative = inhibition was 4.26%.
As to `CC(=O)N1CCc2c(sc(NC(=O)CCS(=O)(=O)c3ccccc3)c2C#N)C1`, the activity change, negative = inhibition is 1.84%.
Then `CCOC(=O)CCc1c(C)c(C#N)c2[nH]c3ccccc3n2c1=O`, with -41.6% (active); and `COc1ccc(-c2c(-c3ccc(OC)cc3O)nc(C)nc2C(F)(F)F)cc1`, with 2.62%.
Then `CC(C)(C)c1ccc(SCCc2ccncc2)cc1`, with 1.38%.
Then `c1ccc2cc3c(NCCN4CCOCC4)ccnc3cc2c1`, with -52.2% (active).
For `Oc1ccc(N=Cc2sc3ccccc3c2Cl)cc1`, the activity change, negative = inhibition was -45.3% (active).
`CNC(=O)C1(C)C=CC2(CCCCC2)N1C(C)=O` (stereo not drawn): the activity change, negative = inhibition is -1.27%.
Take `CCOC(=O)C1(CCOc2ccccc2)CCN(Cc2cc(OC)c(O)cc2Cl)CC1`: the activity change, negative = inhibition is -3.97%.
As for `CC(=O)c1c(-c2ccccc2)c2ccccc2[nH]c1=O`, the activity change, negative = inhibition is 7.44%.
`CC1(OC(=O)C2CCCC2)C(=O)C=C2C=C(c3ccc(C#N)cc3)OC=C2C1=O` (stereo not drawn): the activity change, negative = inhibition was -0.443%.
For `COc1ccc(CCNC(=O)CSCc2ccc(Br)cc2)cc1OC`, the activity change, negative = inhibition is -0.53%.
Then `O=C1CN(Cc2ccccc2)S(=O)(=O)c2ccccc21`, with 13.2%; and `O=[N+]([O-])c1ccc(C=Nc2ccc(Cl)cc2Cl)s1`, with -32% (active).
For the compound `Cc1ccc(-c2ccnc3[nH]n(-c4ccccc4)c(=O)c23)cc1`, the activity change, negative = inhibition was 2.09%.
Turning to `Cc1noc(C)c1C(=O)N1CCOCC1`, the activity change, negative = inhibition was 0.778%.
`Cc1ccc(OCc2nnc(SC3CCc4ccccc4C3=O)n2C)cc1` (stereo not drawn): the activity change, negative = inhibition was -79.8% (active).
As to `O=[N+]([O-])c1cccc2ncccc12`, the activity change, negative = inhibition is 0.0628%.
Take `CC(=O)Nc1ccc(OCC(=O)NCc2ccc(C)cc2)cc1`: the activity change, negative = inhibition is 0.378%.
As for `Cc1cc2c(cc1S(=O)(=O)NCc1ccc(Cl)cc1)OCC(=O)N2`, the activity change, negative = inhibition was 1.64%.
For the compound `Cc1cccc(C(=O)Nc2ccc(C(=O)/C=C/c3cccs3)cc2)c1`, the activity change, negative = inhibition is -6.98%.
Consider `CC(C)C1=CC2=CC[C@@H]3[C@](C)(CO)CCC[C@]3(C)C2CC1` (stereo partly drawn), for which the activity change, negative = inhibition was -1.26%.
Then `O=c1c2cc(Br)ccc2nc(-c2cccc(Cl)c2)n1O`, with -2.84%; and `COc1ccc(N2CCN(C(=O)CCSCc3ccccc3F)CC2)cc1`, with 2.76%.
Consider `CN(C)/C=C1/C(=O)Nc2ccccc21`, for which the activity change, negative = inhibition is 2.47%.
Regarding `Cc1cc(C)c([N+](=O)[O-])cc1-c1ccc(/C=N/NC(=O)c2nonc2N)o1`, the activity change, negative = inhibition was 2.52%.
Then `Cc1ccccc1-n1nc(C)c2c1N=C1C(Cl)=CC(Cl)=CN1C2c1ccc(C(=O)O)cc1` (stereo not drawn), with -39.1% (active); and `COc1ccc(N2C(=O)c3ccccc3NC2c2ccc(OC)c(CN3CCOCC3)c2)cc1` (stereo not drawn), with -1.28%; and `COc1ccc(CCC(C)N2CCc3ccccc3C2)cc1` (stereo not drawn), with -2.37%.
As for `O=c1ccc2cc(S(=O)(=O)Nc3ccccc3F)ccc2o1`, the activity change, negative = inhibition is 2.93%.
As for `Cc1ccc(-c2ccc(/C=N/NC(=O)CN3CCOCC3)o2)cc1[N+](=O)[O-]`, the activity change, negative = inhibition was -44% (active).
`COc1cccc(-c2coc3cc4oc(=O)c(CC(=O)O)c(C)c4cc23)c1`: the activity change, negative = inhibition was 12.3%.
For `CN(C)c1ccc(S(=O)(=O)NCC(=O)NCC2CCCCC2)cc1[N+](=O)[O-]`, the activity change, negative = inhibition was -0.658%.
`COC(=O)C1=C(C)N(Cc2ccccc2)C2=C3C(=O)N(c4ccccc4)C(=O)C3[C@@](O)(C(=O)OC)C(=O)N2C1c1ccccc1` (stereo partly drawn): the activity change, negative = inhibition is 1.55% and 0.598%.
Regarding `CCCCN=C1C([N+](=O)[O-])=CC=C2C1=NC1(CCCCC1)N2O`, the activity change, negative = inhibition is -41.7% (active).
On to `Cc1c(Cl)cccc1NC(=O)NCc1ccc(C)n1C`, for which the activity change, negative = inhibition is 0.306%.
`COc1cccc(CC2(CO)CCCN(CC3=Cc4cc(OC)ccc4OC3)C2)c1` (stereo not drawn): the activity change, negative = inhibition was -1.06%.
For the compound `CSC(=S)N/N=C/c1c[nH]c2ccccc12`, the activity change, negative = inhibition is -0.216%.
`O=C(Nc1cccc([N+](=O)[O-])c1)N1CCc2ccccc2C1`: the activity change, negative = inhibition is -5.24%.
For the compound `COc1ccc2oc(=O)c(C(=O)NCc3ccccn3)cc2c1`, the activity change, negative = inhibition was -2.85%.
In the case of `C[C@H]1Cc2c(-c3ccccc3)nc3c(c2CO1)CN(S(=O)(=O)c1ccc(Cl)c2nonc12)CC3`, the activity change, negative = inhibition is 2.12%.
For the compound `Cc1c(C)c2ccc(OCC(=O)N3CCN(c4cccc(Cl)c4)CC3)cc2oc1=O`, the activity change, negative = inhibition was 1.47%.
For `COCCn1nnnc1C(c1cc2ccc(OC)cc2[nH]c1=O)N1CCc2ccccc2C1` (stereo not drawn), the activity change, negative = inhibition is -47.7% (active).
